Screening data from PubChem BioAssay.
A selection: hits, their analogues and other compounds. The true share with any hit is near 2.2%.
CRFR2-BP ag: CRF-BP/CRF-R2 complex agonism; HEK293 CRF-R2/CRF-BP, calcium dye fluorescence (FLIPR); percent of saturating CRF peptide response; AID 588473; activation, % at 13.2 µM; actives 0.46% (n = 350,000);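 active means activation of at least 50%, plus an integration ratio under a set limit after plate pattern correction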
RTF Ca sens inh: cardiac RTF calcium desensitization | IANBD-labeled cardiac RTF, Ca2+ fluorescence | inhibition, % at 7.15 µM | actives 0.12% (n = 340,000);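 active means inhibition above the mean inhibition of all tested compounds plus 3 SD, cut at about 17% in these data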;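 further: assay run at fixed EC70 calcium of 1.6 mM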
CRFBP-R2 block: blocks CRF-induced signaling of the CRF-BP/CRF-R2 complex | HEK293 CRF-R2/CRF-BP, CRF-induced calcium fluorescence | inhibition, % at 11.8 µM | actives 0.59% (n = 350,000) | AID 588475;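 active means inhibition of the ligand-induced calcium signal above about 50% at the single tested concentration, limit read from the data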
Myeloid diff MLP: myeloid differentiation induction | ER-HoxA9 myeloid progenitors, lysozyme-GFP differentiation, flow cytometry | calls only at 10 µM | actives 1% (n = 360,000) | AID 624256;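 active means normalized GFP-positive differentiation at or above the plate's own cutoff, the solvent-only control mean plus 3 SD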;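 further: cells exposed to compound for four days before flow analysis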
cardiac RTF act: cardiac RTF calcium sensitization. IANBD-labeled TnC RTF fluorescence at EC20 calcium; 0% EC20 calcium, 100% full calcium. actives 0.24% (n = 340,000). AID 493008. activation, % at 7.2 µM. P19429+P45379;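 active means activation above the mean over all tested compounds plus 3 SD, cut at about 30% in these data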;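 further: rise in fluorescence read as greater calcium sensitivity of cardiac thin filaments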
Myeloid diff CP1: myeloid differentiation induction. calls only. shares compounds with Myeloid diff MLP. actives 2% (n = 2,300). ER-HoxA9 myeloid progenitors, GFP/Mac1 double-positive flow. AID 651706;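 active means share of green or green-and-red cells above 9 and 9% in run 1 or 4 and 3% in run 2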
GFP autofluor: compound fluorescence in myeloid differentiation counter-screen. fluorescence response, % (test concentration not listed). actives 7.4% (n = 2,300). shares compounds with Myeloid diff MLP. ER-HoxA9 myeloid progenitors, no estrogen, GFP autofluorescence flow cytometry; vehicle wells 0%, positive control 100%;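 active means over 5% cells positive for green fluorescent reporter, or over 2% positive for both it and APC stain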
A number is an active result; 0 = inactive; - = no result given; + = active, no number.

SMILES	CRFR2-BP ag	RTF Ca sens inh	CRFBP-R2 block	Myeloid diff MLP	cardiac RTF act	Myeloid diff CP1	GFP autofluor
O=C(CSc1ccc(-c2ccco2)nn1)c1ccc(F)cc1	0	0	0	0	0	-	-
COc1ccc(N2CCN(Cc3nc4scc(-c5ccccc5)c4c(=O)[nH]3)CC2)cc1	0	0	0	0	0	-	-
C[C@H]1CN([C@@H](C)CO)C(=O)c2cc(NC(=O)NC3CCCCC3)ccc2O[C@H]1CN(C)C(=O)Nc1ccc(C(F)(F)F)cc1	0	0	0	0	0	0	0
COC(=O)c1sccc1NC(=O)c1csc(C)c1	0	0	0	+	0	0	0
O=Cc1c(-c2ccccc2)cc2oc3ccccc3cc1-2	0	0	0	0	0	0	66
O=C(NCc1ccccc1)C1=C[C@@H](c2csc3ccccc23)C[C@@H](OCc2ccc(CO)cc2)O1	0	0	0	+	0	0	0
CC(=O)Nc1cc(-c2cccc(C(=O)NCCO)c2)cn2c(-c3ccc(F)c(Cl)c3)cnc12	-	-	-	0	-	-	-
Cc1c(C(=O)O)c(C(=O)O)c2n1CCS2	0	0	0	0	0	-	-
COC(=O)[C@@]12C[C@@H](CC(=O)N3CCOCC3)C(=O)N(Cc3ccccc3)C1=CCC(C)(C)C2	-	-	-	0	-	-	-
Cc1cc(/C=C2\SC(=S)NC2=O)cc(C)c1O	0	0	0	0	0	-	-
O=[N+]([O-])c1cccc(S(=O)(=O)/N=C(/Nc2ccccc2)c2ccccc2)c1	0	0	0	0	0	-	-
O=C(NC(=S)Nc1ccc(Cc2ccncc2)cc1)c1ccccc1	0	0	0	+	0	0	5.4
CCc1ccc(-c2n[nH]nc2C2=CC(=O)C[C@H](c3ccc(F)cc3)C2)cc1	0	-	0	0	-	-	-
CCOC(=O)c1cc2c(=O)n3ccccc3nc2n(C(C)C)c1=NC(=O)c1c(-c2c(F)cccc2Cl)noc1C	0	0	0	+	0	0	0
COc1ccc(CN(C(=O)CN2C(=O)COc3ccccc32)C2CCCC2)c(OC)c1	0	0	0	0	0	0	0
Cc1ccc(Nc2nc3ccccc3c(=O)s2)cc1C	0	0	0	0	0	-	-
COc1ccc(N(CC(=O)Nc2cc(OC)ccc2OC)S(C)(=O)=O)cc1	0	0	0	0	0	0	0
O=C1C2C3C=CC(C3)C2C(=O)N1c1ccc2ccccc2n1 (stereo not drawn)	0	0	0	0	0	-	-
O=C(C1=C(O)C(=O)N(CCCN2CCOCC2)C1c1ccccn1)c1cc2ccccc2o1 (stereo not drawn)	0	0	0	0	0	0	0
CCOC(=O)Cc1csc(NC(=O)c2sc3nc4cc(C)ccc4cc3c2N)n1	0	0	0	0	0	0	0
Cc1cc(=O)n2[nH]c(C)c(-c3ccccc3)c2n1	0	0	0	0	0	-	-
COc1ccc(OC)c(-c2oc3ccccc3c(=O)c2O)c1	0	0	0	-	0	-	-
O=[N+]([O-])c1ccc(C[n+]2cccc3c4ccccc4ccc32)cc1	0	0	0	0	0	+	0
COc1cc([N+](=O)[O-])cc(/C=C2/SC(=S)N(Cc3ccccc3)C2=O)c1O	0	0	0	-	0	-	-
CCOC(=O)c1cccc(NC(=O)c2cccnc2)c1	0	0	0	0	0	-	-
SMILES	CRFR2-BP ag	RTF Ca sens inh	CRFBP-R2 block	Myeloid diff MLP	cardiac RTF act	Myeloid diff CP1	GFP autofluor
c1ccc(-c2nnc(SCc3nnc(-c4cccs4)o3)o2)cc1	0	0	0	0	0	-	-
COc1ccccc1-n1cnc2cc(NC(=O)c3ccco3)ccc21	0	0	0	+	0	0	0
CC(C)CNC(=O)c1ccccc1-c1ccccc1C(=O)O	0	0	0	0	0	0	0
O=c1c(Cc2ccccc2)c(O)ccn1Cc1ccco1	0	0	0	0	0	-	-
COc1cc(NCCCNC(C)C)c2nccc(C)c2c1	0	0	0	+	0	0	0
CCCCN1C(N)=NC[C@@H]1Cc1ccc(O)cc1	0	0	0	+	0	0	0
